Data published in the supplement of paper PMC6555819.

Key:
Experiment in all cases: PBM binding z-score (relative to random genomic background probes); higher = stronger binding; sequences stand for … in GC…GCGATTGACAGCGTAGAATGAAGG
[1] = system: PPARg:RXRa DBDmut IVT, anti-RXR (DBD mutation: RXRa K156A/R161A, NR concentration 270 nM, RXRa partner concentration 90 nM)
Method in brief: (§1)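 Scanned fluorescence from custom Agilent 4×180K protein-binding microarrays was regression-normalized. Binding z-scores use random background probes as reference. Ligand-free nuclear receptor dimers were incubated on the arrays for 1 h and detected with antibodies against each partner (one per run).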

[2] = system: PPARg:RXRa IVT, anti-PPARg (NR concentration 270 nM, RXRa partner concentration 90 nM)
Method in brief: as §1

[3] = system: PPARg DBDmut:RXRa IVT, anti-PPARg (DBD mutation: PPARg1 K132A/R137A, NR concentration 270 nM, RXRa partner concentration 90 nM)
Method in brief: as §1

[4] = system: PPARg DBDmut IVT, anti-PPARg (DBD mutation: PPARg1 K132A/R137A, NR concentration 270 nM)
Method in brief: as §1

[5] = system: PPARg homodimer (NR concentration 180 nM)
Method in brief: as §1

[6] = system: PXR:RXRa (NR concentration 270 nM, RXRa partner concentration 90 nM)
Method in brief: as §1

[7] = system: PXR homodimer (NR concentration 270 nM)
Method in brief: as §1

[8] = system: RARa:RXR (NR concentration 270 nM, RXRa partner concentration 90 nM)
Method in brief: as §1

[9] = system: RARa homodimer (NR concentration 270 nM)
Method in brief: as §1

[10] = system: RARb:RXRa (NR concentration 270 nM, RXRa partner concentration 90 nM)
Method in brief: as §1

[11] = system: RARb homodimer (NR concentration 270 nM)
Method in brief: as §1

[12] = system: RARg:RXRa (NR concentration 270 nM, RXRa partner concentration 90 nM)
Method in brief: as §1

[13] = system: RARg homodimer (NR concentration 270 nM)
Method in brief: as §1

[14] = system: RXRa DBDmut IVT, anti-RXR (DBD mutation: RXRa K156A/R161A, NR concentration 90 nM)
Method in brief: as §1

[15] = system: RXRa homodimer (NR concentration 180 nM)
Method in brief: as §1

[16] = system: THRa:RXRa (NR concentration 90 nM, RXRa partner concentration 90 nM)
Method in brief: as §1

[17] = system: THRa homodimer (NR concentration 90 nM)
Method in brief: as §1

[18] = system: VDR homodimer (NR concentration 270 nM)
Method in brief: as §1

Row | Sequence | PBM binding z-score [1] | PBM binding z-score [2] | PBM binding z-score [3] | PBM binding z-score [4] | PBM binding z-score [5] | PBM binding z-score [6] | PBM binding z-score [7] | PBM binding z-score [8] | PBM binding z-score [9] | PBM binding z-score [10] | PBM binding z-score [11] | PBM binding z-score [12] | PBM binding z-score [13] | PBM binding z-score [14] | PBM binding z-score [15] | PBM binding z-score [16] | PBM binding z-score [17] | PBM binding z-score [18]
1 | GCTAGTTGGTTAGTAAAAGGTCACACACCGGTCG | 0.595 | 2.29 | 0.167 | 0.647 | 4.26 | 5.09 | 1.29 | 6.05 | 3.17 | 3.99 | 4.86 | 4.87 | 4.08 | 0.675 | 5.33 | 3.66 | 2.08 | 1.85
2 | CAGCCTAGGTCAGGTCCAGTATAGGAGGAACGTT | 1.02 | 0.846 | -0.384 | -1.31 | 0.577 | 0.126 | -0.567 | 0.528 | -0.0442 | 3 | 1.98 | 2.25 | 3.33 | -0.0428 | 1.14 | 1.68 | 0.525 | 0.207
3 | CCTAGCAGGACAGGGTCACTCAAGCATTTCGCTT | 0.172 | 1.08 | -2.12 | -1.5 | 1.08 | 2.84 | 0.281 | 3.62 | 0.381 | 2.57 | 2.77 | 3.14 | 2.23 | 1.06 | 3.54 | 3.19 | 1.44 | 1.5
4 | CGCCCAAGGTCATAGGAGGTCAGTGAAGACAGAT | 2.88 | 4.26 | -0.0879 | -0.0436 | 3.59 | 6.51 | 3.76 | 5.06 | 1.63 | 5.45 | 5.6 | 6.7 | 7.14 | 3.41 | 6.07 | 5.34 | 3.1 | 3.97
5 | CAAACTATGTCAAGGTCAAAGTCGGTTTGTGCCA | 5.27 | 4.71 | 0.328 | 0.339 | 2.4 | 5 | 3.33 | 4.46 | 1.69 | 4.25 | 4.39 | 4.59 | 4.75 | 2.54 | 4.98 | 4.03 | 3.78 | 4.25
6 | CTACCAATGTGAACAAGGTCGTTGATTACTATTC | 0.604 | 0.639 | 0.446 | 0.752 | 0.968 | 1.99 | 1.41 | 1.89 | 1.01 | 0.831 | 1.33 | 0.629 | 0.564 | 1.83 | 1.08 | 2.17 | 1.33 | 2.32
7 | CAAACTAGGTCACGAAAAGTCAAAGTCGAATGAC | 8 | 9.2 | 4.41 | 4.13 | 2.52 | 2.27 | 0.426 | 3.44 | 0.939 | 4.58 | 3.38 | 4.82 | 5.38 | 1.53 | 3.85 | 3.35 | 1.25 | 0.644
8 | ATATGTCGGTTACATCCGGGTCATTCAGGCTATG | 2.55 | 3.18 | 2.61 | 1.84 | 1.05 | 2.85 | 2.72 | 2.88 | 0.00144 | 1.91 | 2.58 | 2.37 | 1.71 | 0.511 | 2.45 | 3.31 | 2.52 | 3.41
9 | ACTAGCAGGCCAAGTTTGGGTCACACAAACAAAG | 0.756 | 1.65 | 0.166 | -0.339 | 0.789 | 1.07 | -0.0733 | 1.95 | -0.318 | 1.91 | 2.17 | 2.66 | 1.73 | -0.304 | 1.44 | 2.67 | 1.04 | 0.103
10 | ATATGTAGGTTAAGGGTCATTGAGGTTGGTTCGC | 7.14 | 7.77 | 2.89 | 2.08 | 3.71 | 5.1 | 4.17 | 5.84 | 2.44 | 3.7 | 4.17 | 4.87 | 3.36 | 1.89 | 6.28 | 3.55 | 2.06 | 4.8
11 | TCGTGTAGGTTAGTCGGGGCATTCAGCCAACATA | 2.15 | 1.92 | -0.257 | -0.153 | 0.862 | 0.845 | 0.707 | 0.886 | 0.866 | 0.996 | 1.23 | 0.373 | 0.49 | 1.14 | 0.427 | 1.55 | 0.941 | 1.28
12 | TCATATAGGTAATACAGGTGAAAGACGGCATCTA | 4.17 | 3.37 | 1.39 | 1.69 | 1.42 | 0.845 | 0.764 | 1.34 | 1.85 | 0.786 | 0.66 | 0.945 | 0.86 | 1.52 | 1.38 | 0.85 | 0.434 | 0.471
13 | ATTTCTAGGTAACCAAGTTCAGTGAATGCCGAAC | 5.61 | 4.97 | 2.81 | 3.03 | 1.16 | 2.1 | 1.89 | 0.832 | 1.02 | 1.49 | 1.55 | 0.786 | 0.952 | 0.875 | 0.621 | 1.81 | 0.761 | 3.08
14 | TCTGCTAGGACAGTTGGTCAGCTAACGAGCTGCC | 0.464 | 0.0709 | -0.543 | -0.756 | -1.29 | -0.745 | -1.05 | -0.557 | -1.03 | 0.346 | -0.304 | -0.493 | -0.356 | -0.0894 | -0.639 | -0.274 | -0.784 | -1.13
15 | CGTCAAAGTTCAACTTAGGTAACGTAAAGCACGC | -0.00853 | 2.1 | 0.537 | 0.683 | 4.03 | 5.5 | 4.07 | 4.61 | 2.1 | 5.38 | 4.13 | 6.16 | 6.72 | 4.76 | 5.38 | 5.19 | 0.769 | 4.21
